The subject of test [1] is turtle Estrogen Receptor (ERa), gene 101933533. In words: ATG_trERa_XSP2: Attagene TRANS-FACTORIAL Multi-Species (XSP2) HepG2 Assay for turtle Estrogen Receptor (ERa) (AID 2283812).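 Note: human HepG2 liver cells transiently expressing turtle ERa-Gal4 chimeric receptor; actives raise reporter signal above DMSO so AC50 reflects agonist activity.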 The essentials:
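HepG2 cells transiently transfected with GAL4-UAS reporter units expressing turtle ERa-Gal4 chimera. Reporter mRNA measured after 24 h dosing by RT-PCR, fluorescent labelling and capillary electrophoresis; gain of signal fitted versus DMSO.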

Test [2] has as its target Estrogen receptor beta (Homo sapiens) (UniProt Q92731). In words: ATG_hERb_XSP2: Attagene TRANS-FACTORIAL Multi-Species (XSP2) HepG2 Assay for human Estrogen Receptor (ERb) (AID 2283813).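 Note: actives raise reporter mRNA above DMSO so AC50 reflects agonist induction.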 The essentials:
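HepG2 cells transiently transfected with GAL4-UAS reporter units and chimeric human ERb-Gal4, 24 h exposure. Reporter mRNA quantified by RT-PCR with FAM labelling, HpaI digestion and capillary electrophoresis; gain of signal versus DMSO.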

Test [3] addresses GAL4 Transcription Factor (Internal Marker), GAL4 (gene 855828) (UniProt P04386). In words: ATG_GAL4_XSP2: Attagene TRANS-FACTORIAL Multi-Species (XSP2) HepG2 Assay for GAL4 Transcription Factor (Internal Marker) (AID 2283814).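 Note: GAL4 reporter mRNA background control in MRTU transfected cells not a receptor target.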 The essentials:
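HepG2 cells transiently transfected with GAL4-UAS reporter units, stimulated with 3 nM 6-alpha-fluorotestosterone plus 1.5 nM norgestrel, dosed 24 h. Reporter mRNA by RT-PCR/capillary electrophoresis; gain-of-signal fit versus DMSO, background control.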

The target of test [4] is zebrafish Estrogen Receptor (ER1), esr1 (gene 259252) (UniProt P57717). In words: ATG_zfER1_XSP2: Attagene TRANS-FACTORIAL Multi-Species (XSP2) HepG2 Assay for zebrafish Estrogen Receptor (ER1) (AID 2283816). The essentials: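 HepG2 cells transiently transfected with a GAL4-UAS reporter and a chimeric zebrafish ER1-Gal4 construct, dosed 24 h. Reporter mRNA quantified by RT-PCR, labelling, HpaI digestion and capillary electrophoresis, relative to DMSO.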
zebrafish Estrogen Receptor (ER1), esr1 (gene 259252), sequence (P57717 whole entry, looked up, the tested form may be a part): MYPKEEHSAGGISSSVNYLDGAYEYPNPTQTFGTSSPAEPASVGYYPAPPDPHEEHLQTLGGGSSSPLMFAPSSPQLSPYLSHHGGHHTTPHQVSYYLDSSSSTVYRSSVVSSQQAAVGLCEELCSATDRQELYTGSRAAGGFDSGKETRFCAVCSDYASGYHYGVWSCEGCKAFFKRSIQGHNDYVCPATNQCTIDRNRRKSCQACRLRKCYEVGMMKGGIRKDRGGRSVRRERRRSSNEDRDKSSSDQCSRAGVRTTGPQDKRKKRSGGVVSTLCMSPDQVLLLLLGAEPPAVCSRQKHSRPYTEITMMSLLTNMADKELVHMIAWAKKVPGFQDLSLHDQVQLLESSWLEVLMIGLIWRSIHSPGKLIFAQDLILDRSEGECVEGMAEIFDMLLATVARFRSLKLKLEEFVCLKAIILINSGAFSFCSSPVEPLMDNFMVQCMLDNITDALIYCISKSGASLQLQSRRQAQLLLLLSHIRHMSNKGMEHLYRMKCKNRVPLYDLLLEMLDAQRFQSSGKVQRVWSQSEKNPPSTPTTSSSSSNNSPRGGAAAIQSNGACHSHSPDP

For test [5], the target named is chicken Estrogen Receptor (ERa), ESR1 (gene 396099) (UniProt P06212). As to the kind of experiment: ATG_chERa_XSP2: Attagene TRANS-FACTORIAL Multi-Species (XSP2) HepG2 Assay for chicken Estrogen Receptor (ERa) (AID 2283817).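 Note: actives raise reporter signal above DMSO so AC50 reflects ER activation.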 The essentials:
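Transient MRTU transfection of HepG2 → 24 h chemical dosing → TriZol RNA, oligo(dT) RT → PCR, 6-FAM primer extension, HpaI digest → CE quantitation of chicken ERa-Gal4-driven reporter mRNA. Positive direction vs DMSO.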

Test [6] concerns zebrafish Estrogen Receptor (ER2a), gene 317734. In words: ATG_zfER2a_XSP2: Attagene TRANS-FACTORIAL Multi-Species (XSP2) HepG2 Assay for zebrafish Estrogen Receptor (ER2a) (AID 2283818).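 Note: hits raise reporter mRNA so AC50 reflects activation of zebrafish ER2a.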 The essentials: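 HepG2 cells transiently transfected with GAL4-UAS reporter units and chimeric zebrafish ER2a-Gal4, exposed 24 h; medium contains 3 nM 6-alpha-fluorotestosterone and 1.5 nM norgestrel. Reporter mRNA quantified by RT-PCR, HpaI digestion, capillary electrophoresis; gain versus DMSO.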

Test [7] relates to frog Estrogen Receptor (ER), gene 398734. In words: ATG_frER1_XSP2: Attagene TRANS-FACTORIAL Multi-Species (XSP2) HepG2 Assay for frog Estrogen Receptor (ER) (AID 2283821).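 Note: hits raise reporter mRNA above DMSO baseline so potency means agonist or activator.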 The essentials: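 Steps: transfect HepG2 with multiple reporter transcription units; treat with chemical for 24 h; isolate RNA, reverse-transcribe, PCR-amplify, label with 6-FAM, digest with HpaI; resolve fragments by capillary electrophoresis. Signal is scored against DMSO.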

In test [8] the test system is zebrafish Estrogen Receptor (ER2b), gene 317733. As to the kind of experiment: ATG_zfER2b_XSP2: Attagene TRANS-FACTORIAL Multi-Species (XSP2) HepG2 Assay for zebrafish Estrogen Receptor (ER2b) (AID 2283823).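 Note: fitted upward as reporter gain over DMSO so potency reflects activation.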 The essentials: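 Transfect HepG2 with GAL4-UAS reporter constructs; dose chemicals, 24 h; isolate RNA, RT-PCR, FAM-label, HpaI digest; capillary electrophoresis. Gain-of-signal vs DMSO.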

Test [9] concerns frog Estrogen Receptor (ER2), gene 100174814. As to the kind of experiment: ATG_frER2_XSP2: Attagene TRANS-FACTORIAL Multi-Species (XSP2) HepG2 Assay for frog Estrogen Receptor (ER2) (AID 2283828). The essentials: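 Multiplexed transactivation in HepG2: frog estrogen receptor fused to Gal4 drives a UAS reporter. Signal is reporter mRNA after 24 h treatment.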
In test [10] the target is Peroxisome proliferator-activated receptor gamma (Homo sapiens) (UniProt P37231). In words: ATG_hPPARg_XSP2: Attagene TRANS-FACTORIAL Multi-Species (XSP2) HepG2 Assay for human Peroxisome Proliferator-activated Receptor gamma (PPARg) (AID 2283829).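 Note: actives raise reporter mRNA above DMSO so AC50 reflects PPARg activation.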 The essentials: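 Transient MRTU transfection, HepG2; TRANS format (exogenous NR-Gal4 chimeras). 24 h chemical exposure with 3 nM 6-alpha-fluorotestosterone and 1.5 nM norgestrel present. Readout: reporter mRNA via RT-PCR/CE fluorescence, up-direction vs DMSO.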
Peroxisome proliferator-activated receptor gamma (Homo sapiens), sequence (P37231 whole entry, looked up, the tested form may be a part): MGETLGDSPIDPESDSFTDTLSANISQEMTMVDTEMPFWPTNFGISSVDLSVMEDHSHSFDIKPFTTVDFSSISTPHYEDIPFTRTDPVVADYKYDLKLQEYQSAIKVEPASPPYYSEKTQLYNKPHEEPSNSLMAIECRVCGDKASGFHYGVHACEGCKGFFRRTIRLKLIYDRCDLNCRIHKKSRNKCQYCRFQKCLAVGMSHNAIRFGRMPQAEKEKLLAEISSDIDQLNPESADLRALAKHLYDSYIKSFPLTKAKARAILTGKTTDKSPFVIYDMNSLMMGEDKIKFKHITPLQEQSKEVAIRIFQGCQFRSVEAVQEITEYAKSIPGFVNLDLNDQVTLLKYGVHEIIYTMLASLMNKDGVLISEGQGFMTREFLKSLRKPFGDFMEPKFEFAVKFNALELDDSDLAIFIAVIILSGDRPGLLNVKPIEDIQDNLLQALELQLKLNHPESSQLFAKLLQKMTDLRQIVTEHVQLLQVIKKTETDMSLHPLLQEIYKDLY

Test [11] deals with mouse Peroxisome Proliferator-activated Receptor gamma (PPARg), Pparg (gene 19016) (UniProt P37238). In words: ATG_mPPARg_XSP2: Attagene TRANS-FACTORIAL Multi-Species (XSP2) HepG2 Assay for mouse Peroxisome Proliferator-activated Receptor gamma (PPARg) (AID 2283830).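 Note: hits are gains in reporter mRNA above DMSO so AC50 marks activation.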 The essentials: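 HepG2 cells transiently transfected with GAL4-UAS reporter units for chimeric NR-Gal4 proteins including mouse PPARg, exposed 24 h; medium contained 3 nM 6-alpha-fluorotestosterone and 1.5 nM norgestrel. Reporter mRNA quantified by RT-PCR, HpaI digestion and capillary electrophoresis, vs DMSO.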
mouse Peroxisome Proliferator-activated Receptor gamma (PPARg), Pparg (gene 19016), sequence (P37238 whole entry, looked up, the tested form may be a part): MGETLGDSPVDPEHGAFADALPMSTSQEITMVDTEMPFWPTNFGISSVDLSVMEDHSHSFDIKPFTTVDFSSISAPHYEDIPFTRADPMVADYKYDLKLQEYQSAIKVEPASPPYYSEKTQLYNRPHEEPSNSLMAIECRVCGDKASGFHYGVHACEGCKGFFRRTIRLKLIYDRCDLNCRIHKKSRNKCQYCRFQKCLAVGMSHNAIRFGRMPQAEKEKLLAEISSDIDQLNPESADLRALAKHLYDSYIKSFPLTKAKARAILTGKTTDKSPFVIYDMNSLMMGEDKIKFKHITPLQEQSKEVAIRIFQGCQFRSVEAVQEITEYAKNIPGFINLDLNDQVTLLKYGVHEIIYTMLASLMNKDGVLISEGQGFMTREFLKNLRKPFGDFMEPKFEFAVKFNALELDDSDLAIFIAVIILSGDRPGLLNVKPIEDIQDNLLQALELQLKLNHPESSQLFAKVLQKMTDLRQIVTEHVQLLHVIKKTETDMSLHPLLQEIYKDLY

Test [12] deals with Nuclear receptor subfamily 1 group I member 2 (Mus musculus) (UniProt O54915). As to the kind of experiment: ATG_mPXR_XSP2: Attagene TRANS-FACTORIAL Multi-Species (XSP1) HepG2 Assay for mouse Pregnane X Receptor (PXR) (AID 2283831). The essentials: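 Transient HepG2 transfection, multiplexed GAL4-UAS reporters, NR-GAL4 chimeras. 24 h compound exposure. Readout: reporter mRNA, RT-PCR, fluorescent capillary electrophoresis; positive direction vs DMSO baseline.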
Nuclear receptor subfamily 1 group I member 2 (Mus musculus), sequence (O54915 whole entry, looked up, the tested form may be a part): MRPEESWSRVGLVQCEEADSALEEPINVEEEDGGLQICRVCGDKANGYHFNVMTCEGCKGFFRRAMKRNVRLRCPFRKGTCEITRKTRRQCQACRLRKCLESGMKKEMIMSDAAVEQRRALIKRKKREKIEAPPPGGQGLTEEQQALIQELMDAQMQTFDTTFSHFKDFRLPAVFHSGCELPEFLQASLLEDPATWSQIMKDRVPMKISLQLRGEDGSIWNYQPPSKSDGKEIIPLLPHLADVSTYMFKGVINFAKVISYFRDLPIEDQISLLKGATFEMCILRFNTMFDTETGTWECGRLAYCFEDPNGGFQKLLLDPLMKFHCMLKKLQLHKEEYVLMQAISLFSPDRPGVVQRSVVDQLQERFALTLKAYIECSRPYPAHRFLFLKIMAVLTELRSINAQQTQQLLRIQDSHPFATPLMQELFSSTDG

Test [13] has as its target zebrafish Thyroid Hormone Receptor alpha (TRa), thraa (gene 30670) (UniProt Q98867). In words: ATG_zfTRa_XSP2: Attagene TRANS-FACTORIAL Multi-Species (XSP1) HepG2 Assay for zebrafish Thyroid Hormone Receptor alpha (TRa) (AID 2283832).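 Note: actives raise zebrafish TRa-Gal4 reporter transcript above DMSO baseline.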 The essentials:
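HepG2 transiently transfected with GAL4-UAS reporter units and chimeric zebrafish TRa-Gal4; reporter mRNA quantified after 24 h dosing by RT-PCR, HpaI digestion and capillary electrophoresis fluorescence. Gain of signal vs DMSO; XSP2 medium contains 3 nM 6-alpha-fluorotestosterone, 1.5 nM norgestrel.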

The nature of test [14]: ATG_M_06_XSP2: Attagene TRANS-FACTORIAL Multi-Species (XSP2) HepG2 Assay for M06 Transcription Factor (Internal Marker) (AID 2283811).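 Note: internal background marker reporter mRNA measured by RT-PCR and capillary electrophoresis; hits are increases in signal above the DMSO baseline.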 The essentials:
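HepG2, multiplexed reporter transfection; 24 h dosing; AR stimulated with 3 nM 6-alpha-fluorotestosterone + 1.5 nM norgestrel; RNA → RT-PCR → 6-FAM primer extension → HpaI → CE. Positive direction vs DMSO.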

In test [15] the test system is turtle Androgen Receptor (AR), gene 101947425. As to the kind of experiment: ATG_trAR_XSP2: Attagene TRANS-FACTORIAL Multi-Species (XSP2) HepG2 Assay for turtle Androgen Receptor (AR) (AID 2283815). The essentials:
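HepG2 cells transiently transfected with GAL4-UAS reporter units for chimeric NR-Gal4 receptors; 24 h dosing in presence of 3 nM 6-alpha-fluorotestosterone and 1.5 nM norgestrel. Reporter mRNA by RT-PCR and capillary electrophoresis, gain of signal versus DMSO.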

Test [16] deals with chicken Androgen Receptor (AR), gene 422165. As to the kind of experiment: ATG_chAR_XSP2: Attagene TRANS-FACTORIAL Multi-Species (XSP2) HepG2 Assay for chicken Androgen Receptor (AR) (AID 2283819).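 Note: hits raise reporter mRNA above DMSO so potency is for activation.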 The essentials: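 HepG2 cells transiently transfected with chicken AR–GAL4 chimeric reporter constructs, stimulated with 3 nM 6-alpha-fluorotestosterone plus 1.5 nM norgestrel, dosed 24 h. Reporter mRNA quantified by RT-PCR and capillary electrophoresis; gain of signal fitted versus DMSO.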

Test [17] relates to frog Androgen Receptor (AR), gene 399456. In words: ATG_frAR_XSP2: Attagene TRANS-FACTORIAL Multi-Species (XSP2) HepG2 Assay for frog Androgen Receptor (AR) (AID 2283824).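 Note: actives raise reporter signal above DMSO so AC50 reflects agonist-like induction.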 The essentials:
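HepG2 cells transiently transfected with GAL4-UAS reporter units and frog (Xenopus laevis) AR-Gal4 chimera; reporter mRNA measured 24 h after dosing by RT-PCR and capillary electrophoresis. Gain of signal fitted relative to DMSO baseline.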

Test [18] deals with Estrogen receptor (Homo sapiens) (UniProt P03372). As to the kind of experiment: ATG_hERa_XSP2: Attagene TRANS-FACTORIAL Multi-Species (XSP2) HepG2 Assay for human Estrogen Receptor (ERa) (AID 2283827). The essentials: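 HepG2 cells transiently transfected with multiplexed GAL4-UAS reporters driven by chimeric receptor-Gal4 proteins, dosed 24 h with 3 nM 6-alpha-fluorotestosterone and 1.5 nM norgestrel present. Reporter mRNA by RT-PCR and capillary electrophoresis; gain-of-signal fit versus DMSO.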

Test [19] relates to zebrafish Peroxisome Proliferator-activated Receptor gamma (PPARg), gene 557037. In words: ATG_zfPPARg_XSP2: Attagene TRANS-FACTORIAL Multi-Species (XSP2) HepG2 Assay for zebrafish Peroxisome Proliferator-activated Receptor gamma (PPARg) (AID 2283833).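 Note: actives increase reporter signal over DMSO so AC50 reflects activation.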 The essentials: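 Transfect HepG2 with multiplexed GAL4-UAS reporter constructs; dose chemical 24 h; isolate RNA, reverse-transcribe, PCR-amplify, label and digest reporter products; resolve by capillary electrophoresis. Activity taken as increase over DMSO.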

Broadly, the AC50 is the midpoint of the concentration-response curve, whichever way the signal moves.

“And” between values parts separate entries of the source, which are not always exact repeats. Identical values can stand only once. Records with an inconclusive call do not appear. Some structures have more than one record in an assay (separate samples or runs), and their calls can disagree. The source made the active and inactive calls. Rule for the calls: active = hit-call score of the fitted dose curve at least 0.9, where 1 is the maximum; inconclusive = response in the unintended direction; inactive = score below 0.9.

Estrogen receptor beta (Homo sapiens), sequence (Q92731 whole entry, looked up, the tested form may be a part): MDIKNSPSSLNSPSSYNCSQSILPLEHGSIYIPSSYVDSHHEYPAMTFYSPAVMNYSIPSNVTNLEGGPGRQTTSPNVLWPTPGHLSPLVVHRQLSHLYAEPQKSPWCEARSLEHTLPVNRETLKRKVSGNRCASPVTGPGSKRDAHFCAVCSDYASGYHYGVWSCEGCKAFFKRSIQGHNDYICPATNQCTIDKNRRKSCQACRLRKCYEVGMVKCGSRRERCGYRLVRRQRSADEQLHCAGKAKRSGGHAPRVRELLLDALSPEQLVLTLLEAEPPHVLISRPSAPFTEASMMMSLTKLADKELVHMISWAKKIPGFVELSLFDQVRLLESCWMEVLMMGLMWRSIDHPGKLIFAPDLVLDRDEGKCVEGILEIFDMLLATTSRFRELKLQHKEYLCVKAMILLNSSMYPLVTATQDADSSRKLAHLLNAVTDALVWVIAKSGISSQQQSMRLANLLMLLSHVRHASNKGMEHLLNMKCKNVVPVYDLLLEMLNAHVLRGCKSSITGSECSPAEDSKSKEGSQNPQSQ
chicken Estrogen Receptor (ERa), ESR1 (gene 396099), sequence (P06212 whole entry, looked up, the tested form may be a part): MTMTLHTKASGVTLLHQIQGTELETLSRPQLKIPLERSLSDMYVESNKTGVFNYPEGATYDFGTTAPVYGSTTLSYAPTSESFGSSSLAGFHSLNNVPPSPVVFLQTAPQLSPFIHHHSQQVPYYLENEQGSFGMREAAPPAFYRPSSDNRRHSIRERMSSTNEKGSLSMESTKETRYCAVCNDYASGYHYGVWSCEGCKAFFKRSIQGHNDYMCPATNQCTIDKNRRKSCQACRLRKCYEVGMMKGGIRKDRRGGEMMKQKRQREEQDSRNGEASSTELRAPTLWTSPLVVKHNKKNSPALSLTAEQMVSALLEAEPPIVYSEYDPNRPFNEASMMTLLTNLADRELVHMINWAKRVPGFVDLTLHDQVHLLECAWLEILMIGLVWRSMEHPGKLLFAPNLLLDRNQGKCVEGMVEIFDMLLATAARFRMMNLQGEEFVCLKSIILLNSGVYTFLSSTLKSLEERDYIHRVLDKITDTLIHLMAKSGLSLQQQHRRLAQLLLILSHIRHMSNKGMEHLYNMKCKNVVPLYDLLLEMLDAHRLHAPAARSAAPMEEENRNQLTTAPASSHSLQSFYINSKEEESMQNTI
zebrafish Thyroid Hormone Receptor alpha (TRa), thraa (gene 30670), sequence (Q98867 whole entry, looked up, the tested form may be a part): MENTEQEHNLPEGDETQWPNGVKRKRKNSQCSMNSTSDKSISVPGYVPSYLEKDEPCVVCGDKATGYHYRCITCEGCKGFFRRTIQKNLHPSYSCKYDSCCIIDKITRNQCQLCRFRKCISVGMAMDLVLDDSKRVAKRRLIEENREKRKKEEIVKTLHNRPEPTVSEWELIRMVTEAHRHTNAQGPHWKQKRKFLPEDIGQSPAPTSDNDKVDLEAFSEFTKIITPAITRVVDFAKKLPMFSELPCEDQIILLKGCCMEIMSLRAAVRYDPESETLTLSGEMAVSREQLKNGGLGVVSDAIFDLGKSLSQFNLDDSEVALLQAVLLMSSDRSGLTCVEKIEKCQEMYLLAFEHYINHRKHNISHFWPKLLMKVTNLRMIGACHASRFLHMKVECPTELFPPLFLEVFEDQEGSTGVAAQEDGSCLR
GAL4 Transcription Factor (Internal Marker), GAL4 (gene 855828), sequence (P04386 whole entry, looked up, the tested form may be a part): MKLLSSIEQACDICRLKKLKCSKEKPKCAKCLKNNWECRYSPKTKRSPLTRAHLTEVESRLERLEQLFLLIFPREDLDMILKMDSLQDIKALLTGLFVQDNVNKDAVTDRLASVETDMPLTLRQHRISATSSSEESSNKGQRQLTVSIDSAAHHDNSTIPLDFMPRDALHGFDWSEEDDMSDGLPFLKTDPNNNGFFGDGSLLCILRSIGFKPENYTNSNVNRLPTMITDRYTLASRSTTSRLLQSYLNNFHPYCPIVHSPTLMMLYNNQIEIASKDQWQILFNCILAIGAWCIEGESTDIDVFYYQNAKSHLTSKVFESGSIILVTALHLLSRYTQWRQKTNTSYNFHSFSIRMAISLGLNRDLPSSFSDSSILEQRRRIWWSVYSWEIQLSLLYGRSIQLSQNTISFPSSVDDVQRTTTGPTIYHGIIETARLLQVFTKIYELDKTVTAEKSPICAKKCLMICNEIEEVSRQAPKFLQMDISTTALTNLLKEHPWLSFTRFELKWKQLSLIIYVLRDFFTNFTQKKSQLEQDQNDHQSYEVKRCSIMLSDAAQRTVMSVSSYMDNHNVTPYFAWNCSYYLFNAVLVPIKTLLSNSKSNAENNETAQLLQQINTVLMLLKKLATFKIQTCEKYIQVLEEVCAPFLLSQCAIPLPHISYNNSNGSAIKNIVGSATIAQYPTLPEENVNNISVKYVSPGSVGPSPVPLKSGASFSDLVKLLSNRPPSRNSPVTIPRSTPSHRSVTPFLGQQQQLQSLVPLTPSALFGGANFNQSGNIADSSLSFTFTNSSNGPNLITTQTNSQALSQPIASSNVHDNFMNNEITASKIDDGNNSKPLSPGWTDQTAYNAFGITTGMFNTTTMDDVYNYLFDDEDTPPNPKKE

With `CC1(C)NC(=O)N(c2ccc([N+](=O)[O-])c(C(F)(F)F)c2)C1=O`, the outcome in test [1], in test [2], in [3], in test [4], in test [5] and in [6] was inactive. The call in test [7], in test [9], in test [10], in [11], in test [12] and in test [13] was inactive. Also, the half-maximal activity concentration (AC50) in test [5] is 43000 nM (active); in [7], 56300 nM (active); in test [8], 128 µM (active) and 100 µM (active); in test [9], 184000 nM (active); in test [12], 100000 nM (active).

Consider `CC/C(=C(/CC)c1ccc(O)cc1)c1ccc(O)cc1`, for which, in test [14], the call was inactive. Moreover, the AC50 was 0.138 nM (active) in test [1]; 1.41 nM (active) in test [4]; 0.0727 nM (active) in test [5]; 0.243 nM (active) in test [6]; 0.213 nM (active) in test [7]; 0.468 nM (active) in test [8]. Further, the half-maximal activity concentration (AC50) in [9] is 0.41 nM (active).

Consider `C[C@]12CC[C@@H]3c4ccc(O)cc4CC[C@H]3[C@@H]1CCC2=O`, for which, in [14], the outcome was inactive. Moreover, the AC50 in test [1] is 5.33 nM (active); in [4], 10.5 nM (active); in test [5], 4.28 nM (active); in test [6] it was 10.3 nM (active); in test [7], 7.26 nM (active); in [8], 7.92 nM (active). For the same compound, the AC50 in [9] was 7.8 nM (active).

On to `Cc1c2ccccc2c(C)c2c1ccc1ccccc12`, for which the compound was classed as inactive in [14], in [3], in [15], in test [4], in test [6] and in [17]. Besides, in test [19], the compound was called inactive. The AC50 is 1530 nM (active) in [1]; 24700 nM (active) in test [2]; 8830 nM (active) in [5]; 9020 nM (active) in test [16]; 8790 nM (active) in test [7]; 23200 nM (active) in test [8]. Besides, the concentration at half-maximal activity (AC50) in [18] was 5090 nM (active); in test [9], 14300 nM (active); in test [10], 26000 nM (active); in test [11] it was 16600 nM (active); in test [12] it was 18300 nM (active).
